The whole screen tested about 420,000 compounds, of which about 64,000 (15%) were called active. Inconclusive results (about 27%) are left out. Not all results are given here. Unmarked numbers belong to inactive results. The call rests on the fitted dose curve; in most records, active means well fitted inhibition curve with a large enough effect; inconclusive means small, poorly fitted or top-dose-only effect; inactive means flat fitted curve, though single readings scatter.
On the % scale 0 is the no-effect control and ±100 the full control effect; potency means the concentration at half of the fitted maximal effect.

This experiment is described as follows: qHTS for Inhibitors of human tyrosyl-DNA phosphodiesterase 1 (TDP1): qHTS in cells in absence of CPT. Further: nearly all actives have a fitted effect of over 55% in size. Particulars: DT40 Tdp1-/- hTDP1 cells, no CPT, ATP luminescence, 48 h; activity change, negative = growth inhibition: at 46.2 µM (top of the series). The procedure, abridged: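 No-CPT arm: Tdp1-/-;hTDP1 DT40 cells (400/well) plus compounds, incubated ≥48 hr at 37 °C. Readout CellTiter-Glo luminescence.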
For the molecule `O=C1CCC[C@@H]2C[C@@]3(C[C@@H]4CCN1[C@H]24)Nc1ccccc1NC3=NCc1ccccc1`, the “activity change, negative = growth inhibition” value was -4.08%.
As for `Cn1ccs/c1=N\S(=O)(=O)c1ccc(C(C)(C)C)cc1`, the “activity change, negative = growth inhibition” value was -8.97%.
Regarding `CCCCCNC(=O)C1c2ccccc2Oc2ccccc21`, the “activity change, negative = growth inhibition” value is -20.9%.
`Cn1cc(C2OC(=O)c3ccccc32)c2ccccc21` (stereo not given): the “activity change, negative = growth inhibition” value was -28.3%.
On to `CC(C)N(C(=O)Cn1c(SCC(=O)N2CCN(c3ccccc3)CC2)nc2ccccc21)C(C)C`, for which the “activity change, negative = growth inhibition” value was -8.4%.
As to `O=C(CN(CC1CCCO1)C(=O)CNS(=O)(=O)c1ccc(F)cc1)NCc1ccco1` (stereo not given), the “activity change, negative = growth inhibition” value was 2.29%.
With `CCNC(=O)CC1C(=O)N(c2ccc(F)cc2)C(=O)N1CCc1sccc1C` (stereo not given), the “activity change, negative = growth inhibition” value is -13.8%.
With `COc1ccc(CNC(=O)C[C@H]2C[C@H](C(=O)N3CCOCC3)[C@@]3(CCC4CCCC4)c4[nH]c5ccc(Cl)cc5c4CCN3C2=O)cc1OC`, the Potency is 18.4 µM (active).
Turning to `Cc1ccc(C)c(N(CC(=O)NCc2ccco2)C(=O)CCC(=O)Nc2ccccn2)c1`, the “activity change, negative = growth inhibition” value was -29.9%.
In the case of `CCC1Sc2ccc(S(=O)(=O)CCC(=O)NCc3cccs3)cc2NC1=O` (stereo not given), the Potency was 14.6 µM (active).
On to `Cn1cc(/C=C/C(=O)N2CCCC(C(=O)c3ccc(C(F)(F)F)cc3)C2)cn1` (stereo not given), for which the “activity change, negative = growth inhibition” value was -27.1%.
Still for that read-out and setting: with `O=C1CN(C(=O)COC(=O)/C=C/c2ccc(F)cc2)c2ccccc2N1` the figure was -5.94%.
Consider `CCC/C(O)=C1\C(=O)CC(C)(C)CC1=Nc1ccccc1OC`, for which the Potency was 14.6 µM (active).
Take `COc1ccc(OC)c(-n2nnc3c(sc4nc(C)c(Br)c(C)c43)c2=O)c1`: the “activity change, negative = growth inhibition” value was 1%.
As to `CN(Cc1cn(Cc2ccc(C(F)(F)F)cc2)nn1)C1CN(Cc2cn(Cc3ccc(C(F)(F)F)cc3)nn2)S(=O)(=O)C1` (stereo not given), the Potency was 4.61 µM (active).
On to `CC(C)c1c(C(=O)N/N=C/c2ccc(-c3ccccc3)cc2)nnn1-c1nonc1N`, for which the “activity change, negative = growth inhibition” value was 1.96%.
Regarding `Cc1ccsc1-c1cc(C(=O)O)c2c(ccc3ccccc32)n1`, the “activity change, negative = growth inhibition” value was 5.58%.
Same read-out and setting: with `C(=N\n1cnnc1)/c1cccnc1` the figure was 0.108%.
For the molecule `COc1cc2c(cc1OC)CN(C(=O)c1ccc(S(=O)(=O)N3CCCCCC3)cc1)CC2`, the Potency is 14.6 µM (active).
In the case of `CCN1CCN(C(=O)N(Cc2ccc(Cl)cc2)S(=O)(=O)c2ccc(C)cc2)CC1`, the “activity change, negative = growth inhibition” value is -1.21%.
For `O=C(Nc1ccccc1F)c1ccc2c(c1)OCO2`, the “activity change, negative = growth inhibition” value is -4.9%.
For the molecule `O=c1cccc(-c2ccc(Br)cc2)o1`, the “activity change, negative = growth inhibition” value is -3.89%.
As for `O=C(c1cc(=O)c2ccccc2o1)N1CCN(c2ccccc2)CC1`, the “activity change, negative = growth inhibition” value is 13.6%.
Turning to `Brc1ccc(-c2nnc(-c3ccccc3)o2)o1`, the “activity change, negative = growth inhibition” value was -10.6%.
For the molecule `COCOc1cc(O)c(C(=O)/C=C/c2ccc(OCOC)c(OCOC)c2)c(OCOC)c1`, the Potency is 23.1 µM (active).
As for `CCOC(=O)c1ccc(NC(=O)Cn2cc(S(=O)(=O)Cc3ccccc3F)c3ccccc32)cc1`, the “activity change, negative = growth inhibition” value was -26.3%.
Regarding `Cc1ccc(S(=O)(=O)N2CCN(C(=O)N3CCOCC3)CC2)c(C)c1`, the “activity change, negative = growth inhibition” value is 6.93%.
Same read-out and setting: in the case of `CCCCn1c(N)c(N(CCOC)C(=O)c2cccc(S(=O)(=O)N(C)c3ccccc3)c2)c(=O)[nH]c1=O` it was -0.381%; in that of `COc1ccc(-c2cc(=O)oc3cc(OCC(=O)N[C@@H](Cc4c[nH]c5ccccc45)C(=O)O)ccc23)cc1`, 0.178%.
`O=C(Nc1ccon1)c1cccc(Cl)c1`: the “activity change, negative = growth inhibition” value was 3.62%.
For `COc1cccc(C(=O)N2CCC(n3nccc3NC(=O)C3CCOC3)CC2)c1` (stereo not given), the “activity change, negative = growth inhibition” value was 3.75%.
`Cc1nonc1C(=O)N/N=C/c1ccc(O)cc1`: the “activity change, negative = growth inhibition” value was -7.64%.
`COc1ccc(Br)cc1C1CC(=O)Nc2c1c(C)nn2-c1nc(C)cc(C)n1` (stereo not given): the Potency is 18.4 µM (active).
As for `O=C(c1csnn1)N1CCC[C@@]2(CCN(Cc3nccs3)C2)C1`, the “activity change, negative = growth inhibition” value was 4.1%.
On to `COCCN1CCN(C(=O)c2sc3ncnc(NCC4CCCO4)c3c2C)CC1` (stereo not given), for which the “activity change, negative = growth inhibition” value is -15.6%.
In the case of `C=CCn1nc(C(=O)OCC)cc1-c1sc(NC(=O)c2ccccc2)nc1C`, the Potency is 20.6 µM (active).
Consider `CN(C)/C(=N\OC(=O)c1ccccc1)c1nonc1N`, for which the “activity change, negative = growth inhibition” value is -6.06%.
The same measure, in the same setting: in the case of `COc1cccc(OC)c1C(=O)Nc1ccc(N2CCCCC2)cc1` it was -2.14%; in that of `O=C(/C=C/c1ccc(Cl)cc1Cl)NCc1ccco1`, -27.7%.
For `CCN(CC)CCOCCOc1ccc(Cl)c2ccccc12`, the Potency was 16.4 µM (active).
Regarding `C=CCN1C(=O)C(Cc2cccc(Cl)c2)S/C1=N/N=C/c1ccco1` (stereo not given), the “activity change, negative = growth inhibition” value is -27.6%.
With `CCCCC(=O)Nc1c2c(nn1-c1ccc([N+](=O)[O-])cc1)CS(=O)(=O)C2`, the “activity change, negative = growth inhibition” value was 13.8%.
Same read-out and setting: with `CN(C)C(CNC(=O)c1ccc(OCc2cn3ccccc3n2)cc1)c1ccco1` (stereo not given) the figure was -1.5%.
Take `O=C(Nn1cc(C(=O)N2CCN(c3ccccc3F)CC2)c2ccccc2c1=O)c1cnccn1`: the Potency was 13 µM (active).
For `Cc1cc(NC(=O)CN2C(=O)NC(C)(CCc3ccccc3)C2=O)no1` (stereo not given), the “activity change, negative = growth inhibition” value was -5.45%.
Regarding `Cc1cc(C)n2c(NCc3ccccc3)c(CC(C)C)nc2n1`, the Potency was 23.1 µM (active).
For the molecule `CCOC(=O)c1cnc2sccn2c1=O`, the “activity change, negative = growth inhibition” value is 1.28%.
Consider `COc1cccc(CNC(=O)CN2C(=O)NC(Cc3ccccc3)(c3ccccc3)C2=O)c1` (stereo not given), for which the “activity change, negative = growth inhibition” value is -3.32%.
The same measure, in the same setting: in the case of `O=C1CCCCN1CCCC(=O)N1CCCC(Nc2ccc(F)cc2)C1` (stereo not given) it was -24.8%.
`CCC(C)(C(=O)NC1CCCCC1)N(C)C(=O)c1ccc2c(c1)OCO2` (stereo not given): the “activity change, negative = growth inhibition” value was -9.92%.

The values above are taken from PubChem BioAssay AID686978 (National Center for Advancing Translational Sciences (NCATS), 2013).
